Drawing on PubChem BioAssay (NCI), this text covers growth for 39 compounds.

The panel holds about 83,000 compounds, 20% with a hit somewhere; the sample as a whole holds those more often.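 Note: values are percent growth. 100 is the growth of untreated cells, values between 100 and 0 indicate rising inhibition; between -100 and 0 indicates cell death.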 Unmarked numbers belong to inactive results. Calls of active or inactive are those of the source. How the source made its calls: active means growth percent below 10; inactive means the rest.

The first test has as its system DU-145 prostate. Kind of test: NCI-60 one-dose screen, 48 h (100 = growth as untreated, 0 = no growth, -100 = all killed). The settings on record: 10 µM.
For the compound `CCNc1nc2c(cnn2C)c(=O)[nH]1`, the growth was 113%.

As for `O=[N+]([O-])c1cccc(N=Nc2ccc(O)cc2O)c1`, the growth is 95.2%.

On to `CC(=O)/C(Cc1ccccc1)=N/O`, for which the growth was 115%.

As to `O=[N+]([O-])c1ccccc1N=Nc1ccc(O)cc1O`, the growth was 117%.

Take `O=P(O)(O)OCC(O)CO` (configuration not stated): the growth is 107%.

Consider `CCCCCCCCCCC1CO1` (configuration not stated), for which the growth was 108%.

Turning to `CC(=O)OCCO`, the growth is 110%.

For `CC(=O)OCC(=O)[C@@]1(O)CC[C@H]2[C@@H]3CC[C@@H]4C[C@H](O)CC[C@]4(C)[C@H]3C(=O)C[C@@]21C`, the growth is 120%.

`COc1cc2c3cc1Oc1c(OC)c(OC)cc4c1C(Cc1ccc(O)c(c1)Oc1ccc(cc1)CC3N(C)CC2)N(C)CC4` (configuration not stated): the growth is 33.4%.

Take `COc1cccc(/C=N/NC(=S)NC2CC3CCC2C3)c1O` (configuration not stated): the growth was 56.6%.

As to `O=S(=O)(Cc1ccccc1)c1ccccc1`, the growth is 107%.

As for `COc1cc2nn(-c3ccccc3N)nc2cc1OC`, the growth is 107%.

With `CC1C(=O)c2ccccc2CC1C(=O)O` (configuration not stated), the growth is 135%.

With `O=[N+]([O-])c1ccc(S(=O)(=O)NN=C2CCCCC2)cc1`, the growth is 121%.

As to `CC(=O)c1ccc(N=C(C#N)C2=C(O)c3ccccc3C2=O)cc1`, the growth is 113%.

`CNc1nc(NC)c2cn[nH]c2n1`: the growth was 113%.

Consider `CC(=Nc1ccccc1)C1=C(O)C(Cc2cccc(F)c2)NC1=O` (configuration not stated), for which the growth was -37.9% (active).

In the case of `CCOC(=O)c1ccc(NC(=S)P(=O)(c2ccccc2)c2ccccc2)cc1`, the growth is 113%.

Take `COCCOC(=O)c1ccc(C(C)C)cc1`: the growth was 103%.

Turning to `CCCC(C)OCC(=O)O` (configuration not stated), the growth was 106%.

Take `O=c1[nH][nH]c(=O)c2cc([N+](=O)[O-])ccc12`: the growth was 126%.

For `O=[N+]([O-])c1ccc(N=Nc2ccc(O)c3ccccc23)cc1`, the growth is 66.9%.

For `CCCCCCCCO`, the growth is 104%.

In the case of `Cn1cnc2nc(Cl)nc(Cl)c21`, the growth is -24% (active).

Take `OCC(O)C(O)C(O)C(O)/C=N/O` (configuration not stated): the growth is 108%.

Regarding `O=C(O)COCC(=O)O`, the growth is 103%.

In the case of `Cc1ccc(S(=O)(=O)O)c(C)c1`, the growth was 108%.

In the case of `NC(=S)N/N=C/c1ccc(N)cc1`, the growth is 108%.

Take `O=c1[nH]nc(SC2CCCCC2)c(=O)[nH]1`: the growth is 114%.

`CC1CC(O)C2C3(C)CCCC2(COC3=O)C12CCC1(CCOC1=O)O2` (configuration not stated): the growth is 105%.

In the case of `CCOc1ccc(Br)cc1/C=N\N=C\c1cc(Br)ccc1OCC`, the growth was 102%.

Take `S=C1CCCCCN1`: the growth is 110%.

On to `CC1CCCCN1C(=S)Nc1ccc(S(=O)(=O)N2CCCCC2)cc1` (configuration not stated), for which the growth was 106%.

For the compound `COc1cc(C2c3cc4c(cc3C3OC(=O)C2C3CO)OCO4)cc(OC)c1OC` (configuration not stated), the growth is -41.5% (active).

With `CCCCOC(=O)c1ccc(C(C)C)cc1`, the growth is 106%.

On to `NCCCN`, for which the growth is 107%.

As to `O=C(O)CCCC(=O)O`, the growth was 99.8%.

As for `COc1ccc(-c2cc3c(nn2)-c2ccccc2C3=O)cc1`, the growth was 21.2%.

The next test deals with K-562 leukemia. Described as above. The settings on record: 10 µM.
`CCNc1nc2c(cnn2C)c(=O)[nH]1`: the growth was 98.2%.

Regarding `O=[N+]([O-])c1cccc(N=Nc2ccc(O)cc2O)c1`, the growth is 17.7%.

Regarding `CC(=O)/C(Cc1ccccc1)=N/O`, the growth was 85.5%.

Regarding `O=[N+]([O-])c1ccccc1N=Nc1ccc(O)cc1O`, the growth is 120%.

With `CCn1c(=O)n(C)c2c(=O)n(C)c(=O)n(C)c21`, the growth was 107%.

Regarding `O=P(O)(O)OCC(O)CO` (configuration not stated), the growth is 113%.

On to `CCCCCCCCCCC1CO1` (configuration not stated), for which the growth was 102%.

With `CC(=O)OCCO`, the growth was 103%.

Consider `CC(=O)OCC(=O)[C@@]1(O)CC[C@H]2[C@@H]3CC[C@@H]4C[C@H](O)CC[C@]4(C)[C@H]3C(=O)C[C@@]21C`, for which the growth was 101%.

With `COc1cc2c3cc1Oc1c(OC)c(OC)cc4c1C(Cc1ccc(O)c(c1)Oc1ccc(cc1)CC3N(C)CC2)N(C)CC4` (configuration not stated), the growth was 0.419% (active).

In the case of `COc1cccc(/C=N/NC(=S)NC2CC3CCC2C3)c1O` (configuration not stated), the growth is 39.3%.

On to `O=S(=O)(Cc1ccccc1)c1ccccc1`, for which the growth was 103%.

As for `COc1cc2nn(-c3ccccc3N)nc2cc1OC`, the growth was 99.3%.

Regarding `CC1C(=O)c2ccccc2CC1C(=O)O` (configuration not stated), the growth was 103%.

Turning to `O=[N+]([O-])c1ccc(S(=O)(=O)NN=C2CCCCC2)cc1`, the growth is 111%.

`CC(=O)c1ccc(N=C(C#N)C2=C(O)c3ccccc3C2=O)cc1`: the growth is 85.5%.

For the compound `CNc1nc(NC)c2cn[nH]c2n1`, the growth was 104%.

Regarding `CC(=Nc1ccccc1)C1=C(O)C(Cc2cccc(F)c2)NC1=O` (configuration not stated), the growth is 5.47% (active).

`CCOC(=O)c1ccc(NC(=S)P(=O)(c2ccccc2)c2ccccc2)cc1`: the growth was 56.2%.

For the compound `COCCOC(=O)c1ccc(C(C)C)cc1`, the growth was 106%.

For `CCCC(C)OCC(=O)O` (configuration not stated), the growth was 112%.

Regarding `O=c1[nH][nH]c(=O)c2cc([N+](=O)[O-])ccc12`, the growth is 98.9%.

`O=[N+]([O-])c1ccc(N=Nc2ccc(O)c3ccccc23)cc1`: the growth was 22.1%.

Turning to `CCCCCCCCO`, the growth was 101%.

Take `Cn1cnc2nc(Cl)nc(Cl)c21`: the growth was 25.5%.

For `OCC(O)C(O)C(O)C(O)/C=N/O` (configuration not stated), the growth was 111%.

Take `O=C(O)COCC(=O)O`: the growth is 116%.

Take `Cc1ccc(S(=O)(=O)O)c(C)c1`: the growth is 98.8%.

With `NC(=S)N/N=C/c1ccc(N)cc1`, the growth was 98.7%.

On to `O=c1[nH]nc(SC2CCCCC2)c(=O)[nH]1`, for which the growth was 84.3%.

In the case of `CC1CC(O)C2C3(C)CCCC2(COC3=O)C12CCC1(CCOC1=O)O2` (configuration not stated), the growth is 127%.

Consider `CCOc1ccc(Br)cc1/C=N\N=C\c1cc(Br)ccc1OCC`, for which the growth is 95.3%.

`S=C1CCCCCN1`: the growth was 107%.

For `CC1CCCCN1C(=S)Nc1ccc(S(=O)(=O)N2CCCCC2)cc1` (configuration not stated), the growth is 84.6%.

Consider `COc1cc(C2c3cc4c(cc3C3OC(=O)C2C3CO)OCO4)cc(OC)c1OC` (configuration not stated), for which the growth is 8.48% (active).

For `CCCCOC(=O)c1ccc(C(C)C)cc1`, the growth is 106%.

As to `NCCCN`, the growth is 103%.

On to `O=C(O)CCCC(=O)O`, for which the growth was 120%.

Regarding `COc1ccc(-c2cc3c(nn2)-c2ccccc2C3=O)cc1`, the growth is 21.9%.
